Shown are actives, neighbours in structure and some others; about 7.5% of the full set was active somewhere.
ELG1 DNA repair = qHTS screen for small molecules that inhibit ELG1-dependent DNA repair in human embryonic kidney (HEK293T) cells expressing luciferase-tagged ELG1; HEK293T ELG1-luciferase reporter, luminescence, 16 h; DNA damage induced by 5-fluorouridine; Potency, µM (doses to about 46.1 µM), for inactives: at the highest dose activity change, negative = inhibition, actives largely listed as inhibitors; hit rate 2.3% among 330,000; AID 504467, 2011; further: potency means the concentration at half of the fitted maximal effect; nearly all actives have a fitted effect of over 55% in size
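In this reporter screen, reduction of luminescence relative to DMSO vehicle indicated activity. Compounds and 5-fluorouridine were added together to 2,000 cells per well, incubated for 16 hr at 37 °C, then developed with ONE-Glo.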
VP16 counter = VP16 counterscreen qHTS for inhibitors of ROR gamma transcriptional activity | AID 2546, 2010 | Potency, µM (top dose mostly 53.6 µM), without a hit: at the top dose activity, negative = inhibition, actives largely listed as inhibitors | hit rate 3.5% among 310,000 | Drosophila S2 Gal4-VP16 UAS-luciferase, luminescence, 20 h;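 further: Gal4-VP16 expression switched on by copper sulfate through the metallothionein promoter; potency means the concentration at half of the fitted maximal effect; nearly all actives have a fitted effect of over 50% in size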
RORgamma inh = qHTS for inhibitors of ROR gamma transcriptional activity | Nuclear receptor ROR-gamma (Mus musculus), P51450 | Drosophila S2 Gal4-RORgamma UAS-luciferase reporter, 20 h | Potency, µM (doses to about 53.6 µM), without a hit: at the top dose activity change, negative = inhibition, hits mostly inhibitors | hit rate 5.4% among 310,000 | AID 2551, 2010; further: potency means the concentration at half of the fitted maximal effect; nearly all actives have a fitted effect of over 60% in size
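Luciferase reporter read in Schneider cells carrying Gal4-RORγ (mouse) and UAS-Photinus luciferase; cells given compound 1 h before 700 uM copper sulfate induction, then incubated 20 h at ambient temperature.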
TSHR antagonist = Antagonists of the Thyroid Stimulating Hormone Receptor: HTS campaign | Thyrotropin receptor (Homo sapiens), P16473 | TSHR-expressing cells, TSH-stimulated cAMP HTRF, 2 h; stronger effect = lower value | activity change, negative = inhibition, % at 11.5 µM | hit rate 0.2% among 330,000;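 active means activity change below a set negative limit, meaning inhibition stronger than a set level, cut at about -70% in these data; inconclusive means activity change between two set negative limits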
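Cell-based HTRF cAMP assay; TSHR cells + compound, TSH EC80 (4nM final), 2 h, 37 deg C. Lysis with anti-cAMP cryptate and cAMP-d2, 30 min RT, read 665/620 nm.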
B2AR arrestin = qHTS assay of beta-arrestin-biased ligands of beta2-adrenergic receptor. beta-arrestin recruitment to beta2AR, cell-based reporter. Potency, µM (top dose mostly 46.1 µM), for inactives: at the top dose activation, usual class: activators. hit rate 0.02% among 330,000. Beta-2 adrenergic receptor (Homo sapiens), P07550;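 further: potency means the concentration at half of the fitted maximal effect; 0% = DMSO controls and full agonism = EC100 isoproterenol or metaproterenol; nearly all actives have a fitted effect of over 65% in size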
Target sequence (P07550 whole entry, looked up): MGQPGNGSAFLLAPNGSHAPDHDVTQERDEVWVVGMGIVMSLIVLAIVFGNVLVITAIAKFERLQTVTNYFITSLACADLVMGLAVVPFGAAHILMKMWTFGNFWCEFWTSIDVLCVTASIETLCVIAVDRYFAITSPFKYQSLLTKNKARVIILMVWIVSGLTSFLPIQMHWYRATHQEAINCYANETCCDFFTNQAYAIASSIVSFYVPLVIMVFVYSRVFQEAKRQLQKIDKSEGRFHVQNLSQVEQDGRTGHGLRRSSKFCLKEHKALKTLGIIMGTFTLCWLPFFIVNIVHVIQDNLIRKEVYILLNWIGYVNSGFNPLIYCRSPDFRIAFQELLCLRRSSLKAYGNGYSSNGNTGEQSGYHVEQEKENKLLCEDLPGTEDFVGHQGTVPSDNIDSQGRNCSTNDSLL
An asterisk follows results filed as active; ? = inconclusive; . = no result given; [ ] = dose if it differs, or a comment. Unless noted, the call rests on the fitted dose curve; in most records, active means well fitted curve in the direction sought with a large enough effect; inconclusive means small, poorly fitted or top-dose-only effect, or another doubt; inactive means no such curve, though single readings can be large; an effect the other way counts as inactive or inconclusive. Unless noted, on the % scale 0 is the no-effect control and ±100 the full control effect.

SMILES | ELG1 DNA repair | VP16 counter | RORgamma inh | TSHR antagonist | B2AR arrestin
CC(=O)c1cccc(NC(=S)N2CCC(Cc3ccccc3)CC2)c1 | -17% | -71% | 14µM* | -1 | 0%
CCOC(=O)CNC(=O)O[C@@H]1Cc2cc(OC)ccc2O[C@H]1c1cccc(OC)c1 | . | 9% | 3% | . | .
Cc1nc(NC(=O)c2ccco2)sc1-c1csc(Nc2ccc(Cl)cc2Cl)n1 | 13µM* | -24% | ? | -8 | 0%
Nc1nc(SCC(=O)C23CC4CC(CC(C4)C2)C3)n[nH]1 | 2% | 4% | -1% | -76* | 0%
O=C(NN=Cc1ccc(N2CCOCC2)s1)c1ccc([N+](=O)[O-])cc1 | 9.2µM* | . | . | -16 | 0%
CCCc1cc(=O)[nH]c(-n2[nH]c3c(c2=O)CCCC3)n1 | ? | 3.5µM* | 2.2µM* | 0 | 0%
C/C(=N\NC(=O)c1ccccc1)c1ccccc1Br | ? | 6.3µM* | 3.5µM* | 0 | -4%
COc1cccc(Nc2ncc3nc(CCc4ccccc4)c(=O)n(C4CC4)c3n2)c1 | . | -9% | 3% | . | .
Cc1nnsc1C(=O)N1CCC(CO)(Cc2ccccc2Cl)CC1 | -28% | -8% | 5% | -4 | -1%
Cc1cccc(C(=O)NC(=S)Nc2ccc(Cc3ccncc3)cc2)c1 | -1% | ? | 16µM* | -13 | 0%
Brc1ccc2c(c1)OCCOCCOc1cc(Br)ccc1OCCOCCOCCO2 | 21µM* | 16%[0.365 µM] | ? | 7 | 0%
Cc1noc(C)c1C(=O)N1CCC2(CCN(C(=O)Nc3ccccc3)CC2)CC1 | . | -9% | 1% | . | .
C=C(C)Cn1cnc2cc(C)c(C)cc21 | -9% | -2% | 11µM* | -7 | -1%
CCc1ccc(C(=O)CSC2=C(C#N)C(c3ccco3)C(C(C)=O)=C(C)N2)cc1 (stereo unspecified) | -29% | ? | 6.3µM* | -20 | 0%
Cc1ccc2[nH]c(=S)cc(C)c2c1 | 8% | ? | 16µM* | 12 | ?
CC(C(=O)OCC(=O)c1cccc([N+](=O)[O-])c1)N1C(=O)C2C3C=CC(C3)C2C1=O (stereo unspecified) | -3% | -9% | -6% | 4 | -1%
CCC1=NN(C(=O)c2ccc(Br)cc2)C(O)(c2ccc(C)cc2)C1 (stereo unspecified) | 1% | 11µM* | 13µM* | 2 | -1%
O=C1C2C(C(=O)N1/N=C/c1ccc(N3CCCCC3)o1)C1C=CC2C12CC2 (stereo unspecified) | -1% | 3.2µM* | -15% | -1 | -1%
C=CCOc1ccc(CNn2cn[nH]c2=S)cc1 | 16% | ? | 13µM* | 26 | 0%
CCOCCn1c(N2CCCN(C)CC2)nc2ccccc21 | . | -5% | -1% | . | .
COc1cccc(/C=C/C(=O)c2ccc3c(c2)OCCO3)c1OC | ? | ? | 11µM* | -8 | 0%
COCCN(C(=S)Nc1ccc(OC)cc1)C(C)c1cccs1 (stereo unspecified) | -5% | ? | 13µM* | -4 | 0%
CCCCc1nnc(NC(=O)c2oc3ccc(OC)cc3c2C)s1 | ? | . | . | -8 | 0%
COc1ccc(/C=N/NC(=O)c2cc(C(C)(C)C)[nH]n2)cc1COc1ccc(F)cc1F | 16µM* | 1% | 17% | -3 | 0%
O=C(NC1CCCCC1)c1cc(-c2ccc(O)cc2)on1 | ? | 4% | 0% | -3 | -1%
SMILES | ELG1 DNA repair | VP16 counter | RORgamma inh | TSHR antagonist | B2AR arrestin
Cc1ccc(C)c(-n2c(-c3ccc(Br)cc3)csc2=NC(=O)c2ccccc2F)c1 | 12µM* | -7% | ? | -13 | 0%
O=C(/C(=N\Nc1ccc([N+](=O)[O-])cc1)Sc1nnnn1-c1ccccc1)c1ccccc1 | -30% | ? | ? | -43 | -1%
C/C(=N\NC(N)=O)c1ccc(-n2ccnc2)cc1 | 22% | -8% | 36% | 10 | 0%
Brc1ccc(OCc2nc(-c3ccccn3)n[nH]2)cc1 | -26% | ? | 14µM* | ? | 12%
Cc1ccccc1NC(=S)NCc1ccc2c(c1)cc(C)n2C | -2% | 11µM* | 6.3µM* | 2 | -1%
Cn1c(=O)c2sccc2n2c(CCCC(=O)NCCc3ccccc3)nnc12 | ? | 5% | -3% | 2 | 0%
Cc1ccc(CNC(=S)NC2CCCCC2)cc1 | 10% | 4µM* | 4µM* | -9 | 0%
COc1cccc(NC(=O)/C=C/c2ccc([N+](=O)[O-])cc2)c1 | ? | 7% | 1% | -3 | 0%
O=C(NN=C1CCCC1)c1cccs1 | ? | ? | ? | 6 | 0%
CC(=O)Nc1cc(C(=O)N(C)Cc2ccccc2)ccc1S(=O)(=O)c1ccc(C)cc1 | 0% | -13% | 38% | -4 | 0%
CC1(C)CC2CC(C)(CN2C(=S)Nc2ccccc2F)C1 (stereo unspecified) | 3% | 2% | 4µM* | 1 | 0%
CCn1c(C)nc2cc(C(=O)OC(C(F)(F)C(F)F)C(F)(F)C(F)F)ccc21 | ? | 7.1µM* | 7.1µM* | -7 | 0%
Cc1nc(N)sc1-c1csc(Nc2cccc(O)c2)n1 | -27% | 3% | -24% | -2 | -1%
CC(=O)Nc1nc(=O)c2ccccc2s1 | ? | ? | ? | 5 | 0%
CCc1ccc(OCC(=O)NC2CCCCC2)c(Br)c1 | 12% | 4µM* | 2.8µM* | 1 | 0%
CCOC(=O)c1c(NC(=O)COC(=O)c2ccc([N+](=O)[O-])cc2)sc(C(=O)N(C)C)c1C | -1% | . | . | -11 | 0%
Cc1cc(C)n(-c2nc3sc4c(c3c3nnc(SCC(N)=O)n23)CC(C)(C)OC4)n1 | ? | -4% | 8% | -11 | -1%
COc1ccc(-c2nnc(-c3ccc(N)cc3)o2)cc1 | ? | -26% | 8% | 8 | 0%
O=C(N/N=C/c1ccc(O)cc1O)C(=O)N/N=C/c1ccc(O)cc1O | -11% | 3% | -22% | 2 | -1%
CC(Oc1ccc(Br)cc1)c1nc2c3ccccc3nc(=S)n2[nH]1 (stereo unspecified) | ? | 1.3µM* | 0.28µM* | -11 | 0%
CC1(C)CCC2=C(O1)c1ccccc1C(=O)C2=O | . | 5.6µM* | 2.5µM* | 10 | .
Cc1cc2ncc(-c3cccs3)nc2cc1C | ? | ? | 10µM* | -9 | 0%
O=C(COC(=O)c1ccc(S(=O)(=O)N2CCCCCC2)cc1)NCc1ccc(Cl)cc1 | 21% | . | . | 10 | 0%
Cc1cc(C)c(NC(=O)CN(C)C(=O)c2ccc(OCc3ccccc3)cc2)c(C)c1 | ? | . | . | -1 | 0%
